Source: PMC5540273 (PLoS ONE, 2017)

Columns and labels:
Conditions in all cases: concentration: 1 μM,replicates: in singlicate; n = 1
SNARK = test system: T1, SNARK
T1 construct: gene NUAK2

SNRK = test system: SNRK
SRC = test system: SRC
SRMS = test system: SRMS
SRPK1 = test system: SRPK1
SRPK2 = test system: SRPK2
SRPK3 = test system: SRPK3
STK16 = test system: STK16
STK33 = test system: STK33
STK35 = test system: STK35
STK36 = test system: STK36
STK39 = test system: STK39
SYK = test system: SYK
SgK110 = test system: SgK110
TAK1 = test system: T2, TAK1
T2 construct: gene MAP3K7

TAOK1 = test system: TAOK1
TAOK2 = test system: TAOK2
TAOK3 = test system: TAOK3
TBK1 = test system: TBK1
TEC = test system: TEC
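Further: KINOMEscan kinase panel screen.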

| SMILES | %Inh (SNARK) | %Inh (SNRK) | %Inh (SRC) | %Inh (SRMS) | %Inh (SRPK1) | %Inh (SRPK2) | %Inh (SRPK3) | %Inh (STK16) | %Inh (STK33) | %Inh (STK35) | %Inh (STK36) | %Inh (STK39) | %Inh (SYK) | %Inh (SgK110) | %Inh (TAK1) | %Inh (TAOK1) | %Inh (TAOK2) | %Inh (TAOK3) | %Inh (TBK1) | %Inh (TEC) |
| --- | --- | --- | --- | --- | --- | --- | --- | --- | --- | --- | --- | --- | --- | --- | --- | --- | --- | --- | --- | --- |
| CCn1c(-c2nonc2N)nc2cncc(Br)c21 [SB-738004] | 31% | 0% | 0% | 0% | 0% | 36% | 0% | 27% | 13% | 0% | 0% | 21% | 8% | 0% | 68% | 46% | 1% | 1% | 16% | 0% |
| C[C@@H]1CNc2c(sc3ccc4nc(-c5ccncc5)ccc4c23)C(=O)N1 | 53% | 11% | 1% | 0% | 23% | 0% | 31% | 13% | 60% | 0% | 6% | 0% | 11% | 0% | 62% | 75% | 0% | 0% | 9% | 0% |
| Cc1n[nH]c2cc(Nc3ccnc(Nc4cccc(CN5CCOCC5)c4)n3)ccc12 [GW682569] | 25% | 0% | 77% | 0% | 92.2% | 13% | 65% | 90.8% | 0% | 0% | 9% | 16% | 34% | 0% | 57% | 0% | 0% | 0% | 63% | 0% |
| Cc1ccc(CC(=O)N2CCc3cc(-c4cn(C)c5ncnc(N)c45)ccc32)cc1 [GSK2634758] | 37% | 8% | 0% | 6% | 13% | 31% | 10% | 100% | 0% | 5% | 3% | 1% | 33% | 0% | 17% | 0% | 0% | 0% | 4% | 0% |
| FC(F)(F)c1cc(Br)cc(Nc2nccc(-c3cnn4ncccc34)n2)c1 [GW810578] | 47% | 0% | 39% | 6% | 9% | 0% | 0% | 42% | 12% | 9% | 19% | 0% | 21% | 0% | 62% | 58% | 0% | 4% | 17% | 0% |
| O=C(NCC1CC1)c1ccc(-c2cc(C(=O)NC3CC3)ccc2F)cc1 [GW810445] | 0% | 0% | 9% | 2% | 0% | 0% | 0% | 4% | 0% | 0% | 0% | 15% | 17% | 51% | 4% | 0% | 0% | 0% | 26% | 2% |
| CC(C)c1nc(-c2cccc(NS(=O)(=O)c3ccccc3)c2)c(-c2ccnc(Nc3ccc4c(c3)CN(C)CC4)n2)s1 [GSK1649598] | 35% | 1% | 100% | 99.5% | 49% | 0% | 0% | 28% | 94.8% | 63% | 100% | 85% | 0% | 0% | 51% | 97.2% | 98.5% | 97.8% | 40% | 94.2% |
| Cn1cc(-c2cccc3c(N)c(C(N)=O)nnc23)cn1 | 9% | 11% | 0% | 24% | 45% | 11% | 39% | 11% | 27% | 8% | 6% | 29% | 11% | 0% | 21% | 25% | 29% | 12% | 31% | 0% |
| CS(=O)(=O)c1cccc(CNc2nc(Nc3ccc4c(c3)[C@@H]3C[C@@H]4CNC3=O)ncc2C(F)(F)F)c1 | 97.6% | 0% | 0% | 0% | 91.6% | 0% | 49% | 97.3% | 0% | 0% | 10% | 9% | 93.8% | 0% | 92.2% | 51% | 24% | 36% | 98.6% | 0% |
| O=C(Nc1cccc(Oc2ccc3nccn3n2)c1)Nc1cccc(C(F)(F)F)c1 | 0% | 0% | 0% | 0% | 0% | 0% | 14% | 9% | 21% | 0% | 0% | 0% | 0% | 16% | 0% | 0% | 0% | 0% | 8% | 0% |
| C[C@@H]1CCN(C(=O)N2CCCC2)C[C@@H]1N(C)c1ncnc2[nH]ccc12 | 61% | 18% | 0% | 0% | 8% | 3% | 14% | 0% | 0% | 0% | 7% | 0% | 21% | 73% | 43% | 0% | 0% | 0% | 64% | 0% |
| COc1cccc(CNC(=O)NC2CCN(c3ccnc(Nc4cc(OC)c(OC)c(OC)c4)n3)C2)c1 (stereo not shown) [GSK1379765] | 45% | 0% | 24% | 0% | 39% | 0% | 73% | 64% | 0% | 8% | 0% | 10% | 9% | 0% | 0% | 0% | 0% | 0% | 36% | 13% |
| NC(=O)c1ccc(-c2cc3ncnc(SCC(=O)O)c3s2)cc1 | 0% | 0% | 0% | 0% | 0% | 0% | 0% | 54% | 0% | 0% | 0% | 0% | 0% | 0% | 0% | 0% | 0% | 0% | 8% | 0% |
| COc1cccc(C2=C(Nc3cccc(Cl)c3)C(=O)NC2=O)c1 [SB-341556] | 47% | 9% | 0% | 0% | 42% | 0% | 24% | 14% | 0% | 94.9% | 0% | 8% | 3% | 0% | 3% | 21% | 0% | 23% | 2% | 0% |
| C[C@@H](Oc1cc(-n2cnc3cc(-c4cnn(C)c4)ccc32)sc1C(N)=O)c1ccccc1Cl [GSK580432] | 98.4% | 0% | 84% | 0% | 98.2% | 42% | 85% | 51% | 0% | 3% | 0% | 10% | 92.3% | 0% | 0% | 0% | 0% | 0% | 0% | 0% |
| CC(=O)Nc1ccc(-c2cc3ncnc(SCC(=O)O)c3s2)cc1 | 15% | 0% | 11% | 13% | 0% | 0% | 13% | 32% | 0% | 20% | 1% | 0% | 1% | 0% | 17% | 0% | 0% | 0% | 15% | 0% |
| CSc1nccc(-c2c(-c3ccc(F)cc3)ncn2CCCN2CCOCC2)n1.Cl [SB-217146] | 0% | 1% | 10% | 35% | 0% | 0% | 0% | 0% | 0% | 0% | 0% | 0% | 5% | 3% | 3% | 0% | 45% | 6% | 33% | 2% |
| Cl.c1ccc(Oc2ccc(Nc3ccnc4cc(-c5ccc(CN6CCNCC6)o5)ccc34)cc2)nc1 [GW567142] | 14% | 0% | 34% | 89% | 0% | 7% | 0% | 0% | 24% | 57% | 0% | 1% | 0% | 0% | 3% | 0% | 0% | 0% | 25% | 26% |
| CN(c1ccccc1CNc1nc(Nc2ccc3c(c2)CC(=O)N3)ncc1C(F)(F)F)S(C)(=O)=O | 93.4% | 0% | 70% | 0% | 46% | 0% | 39% | 99.9% | 68% | 0% | 8% | 0% | 86% | 0% | 76% | 92.7% | 6% | 86% | 48% | 0% |
| CCNCC(Cc1ccccc1)NC(=O)c1cc(Br)c(-c2ccnc3[nH]ccc23)s1.Cl.Cl (stereo not shown) [GSK1383280] | 93.1% | 0% | 14% | 0% | 56% | 0% | 0% | 51% | 95.9% | 0% | 0% | 0% | 0% | 79% | 19% | 54% | 0% | 15% | 26% | 0% |
